Compound activity: PubChem BioAssay, National Center for Advancing Translational Sciences (NCATS)
An excerpt weighted towards active compounds, which were near 17% of everything screened.
ATXN viability = viability counter-screen for ATXN expression inhibitors | S2 cells (HEK-293 line with an ATXN2-luciferase reporter) viability, CellTiter-Fluor protease fluorescence, 24 h | Potency, µM (top dose mostly 56.7 µM), usual class: cytotoxic | 0.49% of 400,000 active | AID 651635; also: nearly all actives have a fitted effect of over 40% in size
HepG2 viability = counter-screen for TGF-b inhibitors: cytotoxicity in HepG2 cells | HepG2 CAGA-GFP viability, ATP luminescence, 18 h | Potency, µM (doses to about 46.1 µM), for inactives: at the top dose activity change, negative = cytotoxicity, actives largely listed as cytotoxic | 0.76% of 410,000 active | AID 588856
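HepG2 CAGA-GFP cells (1000/well, DMEM with 1% FBS) received compound, then TGF-beta at 500 pg/mL final, and were incubated 18 hours at 37 degrees C. Viability was read by CellTiter-Glo luminescence. Media-only wells were set as complete cell-killing and DMSO as no toxicity.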
ATXN2 expr inh = inhibitors of ATXN2 expression; 0.72% of 360,000 active; HEK-293 ATXN2-luciferase reporter, luminescence, 24 h; Potency, µM (titrated, usually from 57 µM), inactives show at the top dose activity change, negative = inhibition, actives largely listed as inhibitors; also: % is scaled to controls: 0 for no effect and ±100 for the full control effect; nearly all actives have a fitted effect of over 55% in size
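qHTS (up to 57 uM final) was run with 24 h compound exposure of reporter cells at 37 °C. Each well was multiplexed: SteadyGlo luminescence measured ATXN2-luciferase expression after a fluorogenic Gly-Phe-AFC viability readout (25 uM final).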
TGFb SMAD3 inh = inhibitors of TGF-b signaling. AID 588855. HepG2 CAGA-GFP TGF-b/SMAD3 reporter, GFP fluorescence, 18 h; TGF-beta stimulated, 500 pg/mL final. Potency, µM (titrated, usually from 46.1 µM), for the others: at the highest dose activity, negative = inhibition, actives largely listed as inhibitors. 1.2% of 410,000 active; also: % is scaled to controls: 0 for no effect and ±100 for the full control effect; nearly all actives have a fitted effect of over 65% in size
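Read-out: total well GFP (ex488/em500-530) summed from mean per-cell fluorescence. Cells: HEPG2 CAGA-GFP, 1% FBS DMEM, 18 h at 37 degrees C with 500 pg/mL final TGF-beta. Unstimulated wells served as the full-inhibition control; stimulated DMSO wells = 0%.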
TDP1 cell noCPT = qHTS for Inhibitors of human tyrosyl-DNA phosphodiesterase 1 (TDP1): qHTS in cells in absence of CPT; DT40 Tdp1-/- hTDP1 cells, no CPT, ATP luminescence, 48 h; Potency, µM (titrated, usually from 46.2 µM), inactives show at the highest dose activity change, negative = growth inhibition, most hits filed as inhibitors; 15% of 420,000 active; AID 686978, 2013; also: % is scaled to controls: 0 for no effect and ±100 for the full control effect; nearly all actives have a fitted effect of over 55% in size
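A cellular qHTS used chicken DT40 cells lacking endogenous Tdp1 but carrying stably transfected human TDP1. Compounds were applied without camptothecin, and cell growth kinetics were judged by ATP-dependent luminescence after ≥48 hr.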
DT40 TDP1 CPT = growth inhibition of DT40 Tdp1-/-;hTDP1 cells with camptothecin (screen for TDP1 inhibitors). 12% of 420,000 active. AID 686979. chicken DT40 Tdp1-/-;hTDP1 cells + 20 nM CPT, ATP luminescence, 48 h. Potency, µM (titrated, usually from 46.2 µM), inactives show at the top dose activity change, negative = growth inhibition, usual class: inhibitors; also: % is scaled to controls: 0 for no effect and ±100 for the full control effect; nearly all actives have a fitted effect of over 55% in size
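Chicken DT40 Tdp1-/- cells stably complemented with human TDP1 were seeded at 400 cells/well in medium containing 20 nM camptothecin, exposed to pin-transferred compounds, and grown at 37 °C for at least 48 hr. Viability was read as ATP luminescence.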
Active calls of the source: *; i = inactive; ? = inconclusive; · = no result given. Calls follow the shape of the dose curve; as a rule, active = well fitted curve in the direction sought with a large enough effect; inconclusive = small, poorly fitted or top-dose-only effect, or another doubt; inactive = no such curve, though single readings can be large; an effect the other way counts as inactive or inconclusive. Potency is read from the fitted curve at half-maximal effect.

SMILES	ATXN viability	HepG2 viability	ATXN2 expr inh	TGFb SMAD3 inh	TDP1 cell noCPT	DT40 TDP1 CPT
CCOc1ccc(N(C(=O)c2snc(C(N)=O)c2N)C(C(=O)NC2CCCC2)c2ccncc2)cc1 (stereo unspecified)	i	-9.3%	7.2%	3.2%	-15.6%	3.7%
CCc1ccc(S(=O)(=O)N2CCN(c3ncccn3)CC2)cc1	i	-0.9%	2.8%	16.9%	-21.9%	-18.1%
CCC(=O)N(Cc1cc2ccc(C)cc2[nH]c1=O)c1ccccc1OC	i	-4.9%	·	-3.8%	?	?
Cc1ccc(S(=O)(=O)N/N=C\c2ccc([N+](=O)[O-])o2)cc1	i	-18.9%	2.6%	-10.5%	16.4µM*	14.6µM*
COCCCNS(=O)(=O)c1ccc(N2CCCCS2(=O)=O)cc1	i	0.4%	-6.4%	-18.7%	?	?
O=C(CCCc1nc(-c2ccccc2Cl)no1)N1CCOCC1	i	24.7%	·	15.0%	-1.6%	-9.0%
CCCSCCCNC(=O)C1CCCN(c2nn3cc(-c4ccc(OC)cc4)nc3s2)C1 (stereo unspecified)	·	-24.4%	·	-12.3%	13µM*	20.6µM*
CC(C)(C)n1ncc2c(=O)n(Cc3ccc(C#N)cc3)cnc21	·	-28.8%	·	-14.0%	·	·
COc1ccc(CN2CSC(=S)N(Cc3ccccc3)C2)cc1	7.08µM*	11.2µM*	·	12.6µM*	?	?
CCCCC1SC(N)=NC1=O (stereo unspecified)	i	0.4%	-0.3%	15.8%	-8.0%	4.6%
COc1ccc(-n2c(=O)c3c4c(sc3n(Cc3cc(=O)n5c(C)cccc5n3)c2=O)CCC4)c(OC)c1	i	-7.5%	-1.4%	?	?	?
CC1CCCN(c2ncnc3c2nc2n3CCCCC2)C1 (stereo unspecified)	i	5.7%	80.9%	-8.8%	?	-24.2%
CN(C)c1ccc(/C=C/C(=O)c2ccc3c(c2)OCO3)cc1	·	-8.2%	69.1%	21.9%	16.4µM*	23.1µM*
COC(=O)c1ccc(NC(=O)CC2C(=O)N(c3ccccc3)C(=O)N2Cc2cccs2)cc1 (stereo unspecified)	·	-1.6%	·	-1.1%	18.4µM*	16.4µM*
Cc1cc(O)c(C(C)C)cc1N=Cc1ccc(N(C)C)cc1	i	-14.8%	?	?	5.17µM*	2.91µM*
CC[n+]1c(/C=C(/C)SC)sc2ccccc21	i	-42.3%	-12.4%	5.9%	5.17µM*	4.61µM*
O=C(CNC(=O)c1ccc2c(c1)OCO2)N/N=C(Br)/C=C/c1ccccc1	?	17.0%	?	-12.3%	7.31µM*	2.59µM*
COc1ccc(-c2nc(SCC(=O)NCCc3ccccc3)n[nH]2)cc1	·	1.6%	·	-9.1%	?	?
O=C(/C=C/c1ccccc1Cl)Nc1cccc(S(=O)(=O)NC2=NCCCCC2)c1	?	-19.5%	-7.8%	?	?	?
COc1ccccc1NNC(=O)C(O)(c1ccccc1OC)c1ccccc1OC	i	-12.7%	1.0%	-3.8%	23.1µM*	18.4µM*
CC(C)Cc1nc(SCC(=O)N2CCCC2)c2c(=O)n(C)c(=O)n(C)c2n1	i	6.5%	-14.0%	5.5%	-0.9%	-4.0%
Clc1cccc(-n2ncc3c(Nc4ccc5c(c4)OCCO5)ncnc32)c1	?	-4.7%	11.9%	19.6%	?	?
CCOc1ccccc1C(=O)Nc1cc2c(cc1N1CCCC1)n(CC)c(=O)n2CC	14.1µM*	-57.7%	·	?	4.61µM*	4.61µM*
N#CCCn1c(=O)c(-c2ccc(F)cc2)nc2cnc(N3CCNCC3)nc21	·	·	·	·	20.6µM*	?
CCOC(=O)c1c(-c2ncc(C(F)(F)F)cc2Cl)noc1C	i	-0.6%	3.6%	-2.1%	1.7%	-13.5%
